KDM5B inh: Primary screen for KDM5B Histone Demethylases FDH-coupled qHTS | actives 2.6% (n = 220,000) | Lysine-specific demethylase 5B (Homo sapiens), Q9UGL1 | KDM5B demethylase, FDH-coupled NADH fluorescence (FDH is formaldehyde dehydrogenase) | Potency, µM (top dose mostly 57.7 µM), usual class: inhibitors; active = well fitted inhibition curve with a large enough effect; also: 0% is about no effect; nearly all actives have a fitted effect of over 70% in size
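Here, H3K4me3 peptide (12.5 µM in substrate mix) is demethylated by KDM5BΔAP, 200 nM final, after 10 min compound exposure. Formaldehyde product is coupled through FDH (0.25 U/mL in mix) to NADH fluorescence; 30-min ΔRFU feeds dose-response curves.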
Numbers without * were called inactive. Only a selection was taken, and hits are over-represented in it overall. Potency is read from the fitted curve at half-maximal effect.

Screening CC1(C)[C@H](Cc2cc(COc3ccccc3)on2)C[C@@H]1NC(=O)c1cccs1 returned KDM5B inh inactive.
Screening O=C(c1cc(-c2ccc(F)cc2)n[nH]1)N1CCN(c2ncccn2)CC1 returned KDM5B inh inactive.
Screening O=C(CCn1nc(-c2ccccc2)c2ccccc2c1=O)NC1CCCCC1 returned KDM5B inh inactive.
Cc1cccc(-c2nc3cnccn3c2NCCC(=O)NCc2ccc3c(c2)OCO3)c1 was read as KDM5B inh 28µM*.
For Cc1cc(C(=O)N2CCn3nc(C(C)O)cc3C2)c2ccc(F)cc2n1 (configuration not stated) the results were KDM5B inh inactive.
Screening COc1ccccc1CC(=O)N1CCCc2ncc(C(=O)N(C)Cc3ccccc3)cc21 returned KDM5B inh inactive.
`Cc1ccc(-c2ccc3nnc(CNC(=O)c4cccn4C)n3n2)cc1C` gave KDM5B inh inactive.
Cc1cn2nc(-c3nc(C4CCCN(C(=O)c5cccs5)C4)no3)cc2c(=O)[nH]1 (configuration not stated) was read as KDM5B inh inactive.
`Cc1ccc(C(CNC(=O)COc2ccccc2C)N2CCCCCC2)cc1` (configuration not stated) gave KDM5B inh inactive.
For O=C(c1cccc(Cl)c1)N1CCCN(c2nc3ncccc3o2)CC1 the results were KDM5B inh inactive.
`Cc1cccc(OCC(=O)NCc2nnc3ccc(-c4ccc(F)cc4)nn23)c1` gave KDM5B inh 35µM*.
For COc1ccc(-c2nc(C3CC3)nc3c2CCN(CC2CCCCC2)CC3)cc1 the results were KDM5B inh 25µM*.
Cc1cccc([S+](=O)([O-])N2CCC3(CC2)OCCN(CC2CC2)C3=O)c1 was read as KDM5B inh inactive.
For CC(=O)CC(=O)N(CCC[N+](C)(C)C)CCC[N+](C)(C)C the results were KDM5B inh inactive.
`O=C1CN(C(=O)CCc2ncc(-c3ccccc3)o2)CCN1` gave KDM5B inh inactive.
O=C(N[C@H](c1cccs1)C1CC(O)C1)c1cccc(-n2cccn2)c1 (some centres not stated) was read as KDM5B inh inactive.
COCCNC(=O)c1cc(C2CC2)nc2c1c(C1CCCNC1)nn2C (configuration not stated) was read as KDM5B inh 89µM*.
Screening N#CC1CCN(C(=O)c2nc(-c3cc(Cl)cc(Cl)c3)c3ccccn23)CC1 returned KDM5B inh inactive.
Cc1ccc(-c2nc(-c3nc(-c4ccc(C)cc4C)cs3)sc2C)cc1 was read as KDM5B inh inactive.
Screening Cc1ccc2[nH]c(=O)c(CCC(=O)N3CCN(CC(C)C)CC3)cc2c1 returned KDM5B inh 22µM*.
Screening COc1cccc(CN(C)C(=O)c2cc3cc(Br)ccc3[nH]2)c1 returned KDM5B inh inactive.
COCCNC(=O)c1noc(-c2ccc[nH]c2=O)n1 was read as KDM5B inh 28µM*.
For COc1cc(C(=O)N(C)Cc2nc3ccccc3c(=O)[nH]2)cc(Cl)c1OCC(N)=O the results were KDM5B inh inactive.
For CC(C)(C)NC(=O)c1cc(-c2ccccc2Cl)nc2ccccc12 the results were KDM5B inh inactive.
Screening O=C(CNc1nc(Nc2ccccc2)nc(Nc2ccccc2)n1)Nc1ccccc1 returned KDM5B inh inactive.
`COCC(C)NC(=O)c1cccc2c(=O)c(C)c(-c3ccccc3)oc12` (configuration not stated) gave KDM5B inh inactive.
For CC(C)CNc1ccc2c(n1)C(C)(C(=O)NC1CCOCC1)CN(Cc1ccccc1)C2 (configuration not stated) the results were KDM5B inh inactive.
c1ccc(Nc2cc3c(cn2)NCCN(Cc2ccc4[nH]ccc4c2)C3)cc1 was read as KDM5B inh 32µM*.
CCn1cc([N+](=O)[O-])c(C(=O)NCc2ccc3c(c2)OCO3)n1 was read as KDM5B inh inactive.
`NC(=O)c1cccc(OCc2ccccc2)c1` gave KDM5B inh inactive.
`COc1ccccc1C(=O)N1CCn2c(nn(-c3ccc(F)cc3F)c2=O)C1` gave KDM5B inh inactive.
`Cc1ccc2[nH]c(=O)c(CCC(=O)N3CCCCC3)cc2c1` gave KDM5B inh 28µM*.
Screening CN(c1ccccc1)c1cc(=O)c2ccnc(-c3ccccc3O)c2o1 returned KDM5B inh inactive.
For Cc1ccc(CC(C#N)Sc2nnc(COc3ccccc3Cl)n2C)cc1 (configuration not stated) the results were KDM5B inh inactive.
`CSC1=N/C(=C\c2ccc3ccccc3c2)C(=O)S1` gave KDM5B inh inactive.
Screening CC(c1cccc(Cl)c1)N(C)CCS(=O)(=O)CCC(N)=O (configuration not stated) returned KDM5B inh inactive.
Screening O=C(c1ccc(OC2CCN(C(=O)c3ccoc3)CC2)nc1)N1CCOCC1 returned KDM5B inh inactive.
For COc1cccc(-c2nc(-c3nnn4c3COC(c3ccc(Cl)cc3)C4)no2)c1OC (configuration not stated) the results were KDM5B inh 25µM*.
Cc1ccc(C)c(S(=O)(=O)c2nnn3c2nc(Nc2ccc(C)c(C)c2)c2ccccc23)c1 was read as KDM5B inh inactive.
O=C(NCC(=O)N1CCN(c2ccccn2)CC1)c1cc2ccccc2[nH]1 was read as KDM5B inh 14µM*.
Screening Cc1noc(C)c1S(=O)(=O)N1CCCC(Cc2noc(-c3cccnc3)n2)C1 (configuration not stated) returned KDM5B inh inactive.
COc1cc(C(=O)C(C#N)C(=O)CC(C)(C)C)cc(Cl)c1OC (configuration not stated) was read as KDM5B inh inactive.
Screening CN(C(=O)c1ccc2c(c1)NC(C)(CNCc1ccccc1)CO2)c1ccccc1 (configuration not stated) returned KDM5B inh inactive.
`COc1ccc(-c2noc(-c3ccc(N4CCOCC4)c([N+](=O)[O-])c3)n2)cc1` gave KDM5B inh inactive.
`COc1ccc(Cl)cc1-c1ccc2c(c1)C(=O)N1CCN(C(=O)CO)C[C@@H]1C(=O)N2` gave KDM5B inh 35µM*.
CC(NC(=O)NOCc1ccccc1)c1ccc(C#N)cc1 (configuration not stated) was read as KDM5B inh inactive.
Screening CCn1nccc1C(=O)NCc1cc(C)cc2c(C)c(-c3ccccc3)[nH]c12 returned KDM5B inh 13µM*.
COc1ccccc1N1CCCc2ncc(C(=O)N3CCC[C@@H]3c3ccc(F)cc3)cc21 was read as KDM5B inh inactive.
Screening CC(C)C1CN(C(=O)c2n[nH]c3c2CCC3)CCC(=O)N1CC1CC1 (configuration not stated) returned KDM5B inh inactive.
Cc1ccc(COc2ccc3ccccc3c2CNCC(O)c2ccccc2)cc1 (configuration not stated) was read as KDM5B inh inactive.
`N#Cc1cccc(C(=O)NC2CCN(c3cc(-c4cccs4)[nH]n3)CC2)c1` gave KDM5B inh inactive.
`COc1cc(F)ccc1-c1cc2c(ccn2C)c(C(=O)NCCc2cnc[nH]2)n1` gave KDM5B inh inactive.
Screening CC1(C(=O)NCC2CC2)CCc2cnc(Nc3ccccc3)nc21 (configuration not stated) returned KDM5B inh inactive.
Screening CCC(C)(C)NC(=O)Cc1csc(-c2ccccc2)n1 returned KDM5B inh inactive.
`CCOc1ccc(NC(=O)CCc2c(C)nc3nc(C)nn3c2C)cc1` gave KDM5B inh inactive.
CCCCCCCCCCC(=O)c1ccc(Cl)cc1 was read as KDM5B inh inactive.
O=C(c1ccc(O)cc1)C1CCN(C(=O)c2cccc(C(F)(F)F)c2)CC1 was read as KDM5B inh inactive.
